This is one part of a sample in which hits are shown more often than they occur.
Pf Dd2 inh: blocks in vitro growth of P. falciparum Dd2; Potency, µM (doses to about 28.9 µM), for inactives: at the highest dose activity, negative = inhibition, most hits filed as inhibitors; hit rate 4.3% among 120,000; AID 1347417; P. falciparum Dd2 growth, SYBR Green, 72 h; active = well fitted inhibition curve with a large enough effect;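 note: plate controls were DMSO vehicle for no effect and reference drug for full effect; nearly all actives have a fitted effect of over 65% in size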
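Readout: SYBR Green fluorescence, 485 nm excitation, 535 nm emission, after ~16 h lysis at 37C. Before that, Dd2-infected red cells (2.5% hematocrit) grew 72 h with compound, 29 uM top final concentration.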
Numbers without * were called inactive; i = inactive; [ ] = another dose, or the depositor's remark. Potency is the fitted concentration of half-maximal effect.

SMILES	Pf Dd2 inh
O=C1CCN(C(=O)Cc2ccccc2)CCCC(CO)CCN1 (stereo unspecified)	4%
CN1C(=O)CC(C(=O)O)C12CCN(Cc1nc(-c3ccco3)no1)CC2 (stereo unspecified)	-6%
COCCNC(=O)C(C)[C@@H]1CC[C@@]2(C)CC[C@H](N[S+](C)(=O)[O-])[C@@H](C)[C@@H]2[C@H]1O (stereo partly specified)	-3%[44.1 µM]
Cc1nc(CNC(=O)c2cn(CCC3CCCCN3)nn2)cc(=O)[nH]1 (stereo unspecified)	7%
O=C(Cc1c[nH]c2ncc(-c3cccnc3)cc12)NCCc1ccccc1	i
COCCC(=O)N1CCC(N2C(=O)CCC2C(=O)NCc2ccccc2)CC1 (stereo unspecified)	-4%
O=C(Cn1cc(SCc2ccccc2F)c2ccccc21)N1CCCC1	4%
CNC(C)c1ccc(OC(F)(F)F)cc1 (stereo unspecified)	2%[76.6 µM]
CCOC(=O)c1cccc(NC(=O)c2ccc3nc(C(C)C)oc3c2)c1	i
COc1ccc(C(=O)N2CCOCC3(CN(Cc4cc(F)cc(F)c4)C3)C2)c(OC)n1	i
CCN(C(=O)CCc1nc(-c2ccc(C)cc2)no1)c1cc(C)ccc1C	-15%
Cc1cc(C)c(NC(=O)Cn2nc3n(c2=O)CCCCC3)c(C)c1	-24%
Cc1nc2c(c(-c3ccc(Cl)cc3)n1)CCN(C(=O)Cc1ccccn1)CC2	-11%
O=C(c1ccc(F)cc1)N1CCCC(CN2CCOCC2)CC1 (stereo unspecified)	-19%
Cc1ccc(Cc2c(C)nc3c(-c4ccccc4)c(C)[nH]n3c2=O)cc1	-20%
CC(=O)NCCC(=O)N1Cc2ccccc2CC2(CCCN2Cc2ccncc2)C1 (stereo unspecified)	0%
COCCC1(C(=O)O)CCN(c2ccnc3c(C(F)(F)F)cccc23)CC1	-13%
CC(C)CCCC(=O)N1CCC2(CC1)Nc1ccccc1NC2=O	-16%
CCOc1cc(=O)n2c(c1C(=O)NCCCN1CCCCC1)CCCCC2	5%
O=C(N1CCC2(CCNCC2)CC1)C1(S(=O)(=O)c2ccccc2)CC1	-9%
O=C(O)Cn1nc(N2CCN(c3ccc(F)cc3)CC2)ccc1=O	25%
Cc1[nH]nc(CCC(=O)N2CC[C@H](N3CCOCC3)[C@H](CCC(=O)O)C2)c1C	29%
Cc1cc(F)ccc1NC(=O)CCSc1nc(-c2ccco2)cc(C(F)(F)F)n1	8.9µM*
COc1ccc(C)cc1NC(=O)c1oc2ccc(S(=O)(=O)N3CCOCC3)cc2c1C	33%
Clc1ccc(-c2cnc([C@@H]3COCCN3Cc3ccccc3)[nH]2)cc1	10µM*
SMILES	Pf Dd2 inh
CC1CCN(c2ccc(CNC(=O)C3CCCN(S(C)(=O)=O)CCC(=O)NCC3)cc2)CC1 (stereo unspecified)	i
O=C(CN1C(=O)NC2(CCS(=O)(=O)CC2)C1=O)Nc1ccc(F)cc1F	1%
O=C(c1ccc(F)cc1F)N1CCCN(c2cc(-c3ccccc3)[nH]n2)CC1	i
CN(CC1CCCN(CCc2cccc(C(F)(F)F)c2)C1)C(=O)c1ccc2[nH]ccc2c1 (stereo unspecified)	10µM*
COc1ccc(N2C(=O)CSC23C(=O)N(C)c2ccccc23)cc1Cl (stereo unspecified)	19%
CCCCCCNc1ncnc2c1sc1nc(N3CCOCC3)c3c(c12)CCCC3	8.9µM*
Cn1nccc1CN1CCC2(CC1)CN[S+](=O)([O-])c1ccccc1N2	0%
CCC(=O)Nc1ccc(-c2nnc3n2CCCC3)cc1	21%
Cc1nnsc1C(=O)N[C@H]1CCN(C(=O)c2ccco2)[C@H](C(=O)N[C@H](Cc2ccccc2)C(N)=O)C1	-4%
CCCS(=O)(=O)NC[C@H]1C[C@@H]2CCN1C[C@@H]2c1cc(-c2ccc(OC)c(OC)c2)nc(C)n1	i
COc1ccc(CN2CCc3nc(C4CC4)nc(-c4ccc(O)cc4)c3C2)cc1	i
Cc1noc(C)c1-c1cc2cc(C(C)C)oc2c(Nc2ccn(C)n2)n1	-2%[44.1 µM]
O=C(NCCn1cc(SCc2ccccc2Cl)c2ccccc21)c1cccs1	11µM*
COc1ccccc1N1CCN(C(=O)c2cc(S(=O)(=O)N3CCC(C)CC3)cn2C)CC1	8.9µM*
CCC1c2nccn2CCCN1C(=O)CCn1cccn1 (stereo unspecified)	-8%
COc1ccc(CNC(=O)c2cc3c(n2C)CCN(Cc2ccc(F)cc2)C3)cc1	-26%
COCc1nncn1C1CCN(C(=O)c2cc(F)cc(F)c2)CC1	6%
COc1ccccc1-c1cc([C@H]2CN3CC[C@H]2C[C@@H]3CNC(=O)c2ccc(C)cc2)n(C)n1	i
CC1=C[C@@H](CNC(=O)c2ccccc2)[C@H](C(C)C)C[C@H]1CC(=O)N1CCCC1	11µM*
O=c1c2nc(-c3ccsc3)ccc2ncn1Cc1ccccc1	i
Cc1noc(C)c1-c1cc2cc(C(C)C)oc2c(NC2CCN(C)CC2)n1	10µM*
N#Cc1cccc(NC(=O)NC[C@H]2C[C@@H]3CCN2C[C@@H]3CN2CCSCC2)c1	-3%[44.1 µM]
CC(=O)N1CC2(CCCCN2Cc2ccc(Cl)cc2)Cc2ccccc21 (stereo unspecified)	4%
CCn1ncc(CN(C)C(=O)CC2C(=O)NCCN2C(C)C)c1C (stereo unspecified)	-22%
O=C(CCCCCn1c(=O)[nH]c2ccccc2c1=O)N1CCN(c2cccc(C(F)(F)F)c2)CC1	-11%
SMILES	Pf Dd2 inh
COCC(=O)N[C@H]1C[C@H]2C(=O)Nc3ccc(/C=C/c4ccccc4)cc3C(=O)N2C1	-11%[44.1 µM]
Cc1nc(-c2ccc(N(C)C)cc2)cc([C@H]2CN3CC[C@H]2C[C@@H]3CNC(=O)c2ccccc2)n1	3.2µM*
CCOC(=O)C1CCN(C(=O)c2cc3c(n2C)CCN(Cc2ccccc2)C3)CC1	1.6µM*
Cc1ccc(OCC(=O)N2CCC(c3noc(-c4ccncc4)n3)C2)cc1 (stereo unspecified)	-1%[5.79 µM]
COc1ccccc1N1CCN(S(=O)(=O)c2cc3[nH]c(=O)c(=O)[nH]c3cc2C)CC1	-7%
CCn1ncc(N2CCCC(CC(=O)N3CCN(c4ccccc4)CC3)C2)cc1=O (stereo unspecified)	-15%
COC1C(=O)N(C2CCN(C(=O)c3cnccc3C)CC2)C12CCOCC2 (stereo unspecified)	9%
CCOC(=O)c1oc2ccc(S(=O)(=O)n3nc(-c4cc(OCC)c(OCC)c(OCC)c4)cc3N)cc2c1C	10µM*
CN1C(=O)CC[C@]2(C(=O)NC3CC3)CCCC[C@@H]12	i
O=C1CCN(C(=O)CCc2ccccc2)CCCCCCN1	-1%
COCC(=O)N1CCCC(C(=O)N2CCC(OCc3ccccc3)CC2)C1 (stereo unspecified)	-9%
OC1CCOC2(CCN(Cc3ccc(Br)o3)CC2)C1 (stereo unspecified)	2%
Cn1nc(C(=O)N2C[C@@H](Oc3cccnc3)C[C@H]2C(N)=O)c2ccccc21	6%
Fc1ccc(-c2cnc([C@@H]3COCCN3Cc3ccncc3)[nH]2)cc1	i

Screening results deposited in PubChem by National Center for Advancing Translational Sciences (NCATS).
